40 compounds from PubChem BioAssay can be followed below.

“And” between values parts separate entries of the source, which are not always exact repeats. Identical values can stand only once. Unmarked numbers belong to inactive results.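 Rule for the calls: active = compounds whose cell count with miR-34 switched on is under 0.7 times the count with it off; inactive = the rest.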

A short description of the test: sensitizers of A549 cells to miR-34 induction, primary screen, imaging, A549 dox-inducible miR-34, nuclei and caspase counts (AID 1347080). Note: test concentration not given here. The following applies: A549 miR-34 inducible, Hoechst nuclei count, 48 h; hits give low values; cell number ratio, induced over uninduced.
Consider `C[C@]12C=CC(=O)C=C1CCC1C2[C@@H](O)C[C@@]2(C)C1CC[C@]2(O)C(=O)COP(=O)(O)O` (stereo not given in full), for which the fold change is 0.855. In the case of `CC(C)OC(=O)CCC/C=C\C[C@@H]1[C@@H](/C=C/C(O)COc2cccc(C(F)(F)F)c2)[C@H](O)C[C@@H]1O` (stereo not given in full), the fold change is 0.865. For the compound `CC12CCC3c4ccc(O)cc4CCC3C1C[C@H](O)[C@@H]2O` (stereo not given in full), the fold change is 0.999.

For the compound `CC(C)(CO)C(O)C(=O)NCCC(=O)NCCSSCCNC(=O)CCNC(=O)C(O)C(C)(C)CO` (stereo not given), the fold change is 0.968. Consider `COc1cc(O)cc(C(=O)c2ccccc2)c1S(=O)(=O)O`, for which the fold change was 0.973. Take `NCCCC(N)C(=O)O` (stereo not given): the fold change was 0.906.

As for `N[C@@H](CO)c1ccccc1`, the fold change was 0.995. As for `CC(=O)Oc1cc2c(s1)CCN([C@H](C(=O)C1CC1)c1ccccc1F)C2`, the figure is 0.848. Regarding `Cc1oc(=O)oc1CN1CCN(c2cc3c(cc2F)c(=O)c(C(=O)O)c2n3C(C)C2)CC1` (stereo not given), the fold change is 0.994. For `O=C(O)c1ccccc1-c1c2cc(I)c(=O)c(I)c-2oc2c(I)c(O)c(I)cc12`, the fold change is 0.927.

Consider `NC(N)=NCCCC(N)C(=O)O` (stereo not given), for which the fold change is 0.874. `Cc1cc(=O)c(C(=O)N[C@@H](C(=O)N[C@@H]2C(=O)N3C(C(=O)O)=C(CSc4nnnn4C)CSC23)c2ccc(O)cc2)c[nH]1` (stereo not given in full): the fold change was 0.93. Consider `CC1(C)O[C@@H]2CC3C4CCC5=CC(=O)C=C[C@]5(C)C4[C@@H](O)C[C@]3(C)[C@]2(C(=O)CO)O1` (stereo not given in full), for which the fold change was 0.861. As for `C=C(C)C1CC=C(C)CC1` (stereo not given), the figure is 0.884; as for `NC(=O)C1CCCN1C(=O)C(Cc1cnc[nH]1)NC(=O)C1CCC(=O)N1` (stereo not given), 0.936; as for `OC[C@@H](O)[C@H](O)[C@@H](O)[C@H](O)CO`, 0.853.

Consider `COc1nc(N)nc2c1ncn2C1O[C@H](CO)[C@@H](O)[C@@H]1O` (stereo not given in full), for which the fold change is 0.89. Consider `Nc1nc(NC2CC2)c2ncn(C3C=C[C@@H](CO)C3)c2n1` (stereo not given in full), for which the fold change was 0.995. Turning to `CCN(CC)C(=O)C1(c2ccccc2)CC1CN` (stereo not given), the fold change is 0.92. Regarding `Cc1cc(CC(C)CC(C)(C)C)n(O)c(=O)c1` (stereo not given) (tested in a mixture with another compound), the fold change is 1.25 and 1.02.

Turning to `CC1/C=C/C=C/C=C/C=C/C=C/C=C/C=C/C(O[C@@H]2O[C@H](C)[C@H](O)[C@@H](O)[C@@H]2N)CC(O)C(C(=O)O)C(O)CC(=O)CC(O)CC(O)CC(O)CC(=O)CCCC(=O)CC(=O)OC1C(C)CC(C)C(O)CC(=O)c1ccc(N)cc1` (stereo not given in full), the fold change was 0.786. For the compound `CCCC[C@@H](CC)COC(=O)C(C#N)=C(c1ccccc1)c1ccccc1`, the fold change is 0.897. On to `O=C1c2c(O)cccc2[C@@H](O[C@@H]2O[C@H](CO)[C@H](O)[C@@H](O)[C@H]2O)c2cc(CO)cc(O)c21`, for which the fold change was 0.925. With `Cc1cc2nc3c(=O)[nH]c(=O)nc-3n(C[C@@H](O)[C@@H](O)[C@@H](O)COP(=O)(O)O)c2cc1C`, the fold change was 0.895.

Consider `C#C[C@]1(O)CCC2C3CCc4cc(OC5CCCC5)ccc4C3CC[C@@]21C` (stereo not given in full), for which the fold change was 0.818. As for `CSCC[C@H](NC(=O)[C@H](Cc1c[nH]c2ccccc12)NC(=O)[C@H](C)NC(=O)OC(C)(C)C)C(=O)N[C@@H](CC(=O)O)C(=O)N[C@@H](Cc1ccccc1)C(N)=O`, the figure is 0.979; as for `C[C@]12CCC(=O)C=C1[C@@H]1C[C@@H]1C1C2CC[C@@]2(C)C1[C@@H]1C[C@@H]1[C@@]21CCC(=O)O1` (stereo not given in full), 1.02; as for `COc1c(O)cc2c(c1O)[C@H]1O[C@H](CO)[C@@H](O)[C@H](O)[C@@H]1OC2=O`, 0.894. As for `CC(C)(O)c1ccccc1CC[C@@H](SC1(CC(=O)O)CC1)c1cccc(/C=C/c2ccc3ccc(Cl)cc3n2)c1`, the figure is 0.955; as for `CC(C)C/C=C/C=C\C(=O)N[C@@H](CC(N)=O)C(=O)N[C@@H]1C(=O)N[C@H](c2ccc(O)cc2)C(=O)N[C@H](CCCN)C(=O)N[C@H]([C@H](C)O)C(=O)N[C@@H](c2ccc(O)cc2)C(=O)N[C@H](c2ccc(O)cc2)C(=O)N[C@@H]([C@H](C)O)C(=O)N[C@@H](Cc2ccccc2)C(=O)N[C@H](CCCN)C(=O)N[C@@H](c2ccc(O[C@@H]3O[C@H](CO)[C@H](O)[C@@H](O)[C@@H]3O[C@@H]3O[C@H](CO)[C@@H](O)[C@H](O)[C@H]3O)cc2)C(=O)NC(C(C)O)C(=O)N[C@@H](c2ccc(O)cc2)C(=O)NCC(=O)N[C@@H](CC(C)C)C(=O)N[C@H](C)C(=O)N[C@@H](c2ccc(O)c(Cl)c2)C(=O)O[C@@H]1C(N)=O` (stereo not given in full), 0.899. For the compound `O=C1SCN(Cc2ccccc2)CN1Cc1ccccc1`, the fold change was 0.983. For the compound `CC(=O)[C@H]1CCC2C3CC=C4C[C@@H](OC(=O)CCC(=O)O)CC[C@]4(C)C3CC[C@@]21C` (stereo not given in full), the fold change is 0.903. For the compound `NC(=O)c1ncn(C2O[C@H](CO)[C@@H](O)[C@H]2O)c1N` (stereo not given in full), the fold change was 0.937. Take `CO/N=C(/C(=O)N[C@@H]1C(=O)N2C(C(=O)OCSC(=O)c3ccco3)=CCS[C@H]12)c1csc(N)n1`: the fold change was 0.907. For `CC(=O)[C@@]12O[C@](C)(c3ccccc3)O[C@@H]1CC1C3CCC4=CC(=O)CC[C@]4(C)C3CC[C@@]12C` (stereo not given in full), the fold change is 0.858. For `CC(=O)c1ccc2c(c1)Sc1ccccc1N2CCCN1CCN(CCO)CC1`, the fold change was 0.952. For `CO/N=C(/C(=O)NC1C(=O)N2C(C(=O)O)=C(CSc3nnnn3C)CSC12)c1csc(N)n1` (stereo not given), the fold change is 0.936. Turning to `O=c1[nH]c(=O)n([C@H]2C[C@H](O)C(CO)O2)cc1I` (stereo not given in full), the fold change is 1.01. As for `CC(=O)OC1CC2CCC1(C)C2(C)C` (stereo not given), the figure is 0.913. As to `C[C@@H]1CC2C3CCC4=CC(=O)C=C[C@]4(C)[C@@]3(F)[C@@H](O)C[C@]2(C)[C@H]1C(=O)CO` (stereo not given in full), the fold change was 0.893 and 0.821.
